Data on 29 compounds can be found in PubChem BioAssay (NCI).

Molecules are shown by their SMILES. Values joined by “and” are separate entries in the source; they are usually repeats but may differ in a detail not shown here. Equal values may be shown once. The panel holds about 83,000 compounds, 20% with a hit somewhere; the sample as a whole holds those more often.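 For each line, cells grew in 96-well plates with the test compound present at a single concentration for 48 hours.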 A number with no mark means an inactive call. Active and inactive are the calls of the source. The calls were made as follows: active = growth percent below 10; inactive = the rest.

The test system of the assay is MDA-MB-468 breast. In words: NCI-60 one-dose screen, 48 h (100 = growth as untreated, 0 = no growth, -100 = all killed). Conditions: 10 µM unless noted.
Turning to `CC(=O)N(C)c1ccc(Nc2ccc(Nc3ccc(N(C)C(C)=O)cc3)c3c2C(=O)c2ccccc2C3=O)cc1`, the growth was 30.9%.
The value for `C=C(C)[C@@H]1C/C=C(/C=O)CC[C@@H]2O[C@@]2(C)CC/C=C(\C)CC1` was 118%.
`N#Cc1nc(C#N)c(Sc2ccccc2)c(Sc2ccccc2)c1Sc1ccccc1`: the growth was -73.9% (active).
Next, `O=C(/C(=C\c1ccc([N+](=O)[O-])cc1)S(=O)Cc1ccc(Cl)cc1)c1ccc(Cl)cc1` (centres undefined): 74%; `Oc1ccccc1-c1nnc(SCc2ccc(O)c3ncccc23)o1`: 44.4%; `CCN(CC)c1ccc2c(c1)Oc1nc(N)c(C#N)c(N)c1C2Sc1ccc(C)cc1` (centres undefined): -88.4% (active).
For the compound `Cc1c2ccccc2nc2cc3c(cc12)[C@H]1CC[C@]2(C)C(=O)CC[C@H]2[C@@H]1CC3`, the growth was 91.3%.
As to `CC(NC(=O)CCl)c1ccccc1` (centres undefined), the growth was 89%.
Turning to `COc1cccc(-c2nn(-c3ccccc3)cc2-c2ccnc(NCCCNS(=O)(=O)c3ccc(Br)cc3)c2)c1`, the growth was 35.5%.
In the case of `COc1ccc(-c2nn(-c3ccc(NC(=O)c4cc(Cl)cc(Cl)c4)cc3)cc2-c2ccncc2)cc1Cl`, the growth was 70.1%.
In the case of `COc1ccc(C2=CC(c3cc(OC)c(OC)c(OC)c3)n3ncnc3N2)cc1` (centres undefined), the growth is 32.2%.
As to `OCCNC(=S)Nc1ccc(-c2nc(N3C[C@H]4CC[C@@H](C3)O4)c3cccn3n2)cc1`, the growth was -24.6% (active).
On to `c1cc(CNC23CC4CC(CC(C4)C2)C3)cc(C[N+](Cc2cccc(CNC34CC5CC(CC(C5)C3)C4)c2)(Cc2cccc(CNC34CC5CC(CC(C5)C3)C4)c2)Cc2cccc(CNC34CC5CC(CC(C5)C3)C4)c2)c1` (centres undefined), for which the growth was -47.1% [42 µM] (active).
Next, `CC[C@H](C)C(=O)O[C@H]1CCC=C2C=C[C@H](C)C(CCC3C[C@@H](O)CC(=O)O3)[C@H]21` (some centres undefined): 75.4%; `COc1cc(-c2ccc(NC(=O)CC(C)=O)c(OC)c2)ccc1NC(=O)CC(C)=O`: 109%; `CCC(c1ccc(OC)cc1)C(CC)c1ccc(O)c(CN2CCCCC2)c1` (centres undefined): 22.9%.
On to `O=c1cc(-c2ccccc2)oc2c(O)c(O)ccc12`, for which the growth was 79.5%.
As for `CCC12OC(COc3ccccc3)CN1CCN2c1ccccc1` (centres undefined), the growth is 97.4% [100 µM].
Regarding `O=C(Nc1cccc(Cl)c1)Oc1c(Cl)c(Cl)c(Cl)c(Cl)c1Cl`, the growth is 110%.
In the case of `Cc1ccc2c(n1)C(=O)C(Cl)=C(Nc1cccc(C)c1C)C2=O`, the growth was -63.3% (active).
Turning to `NC1=C(Br)C(=O)c2ncccc2C1=O`, the growth is -14.8% (active).
Regarding `O=C(COc1cc(O)c2c(=O)cc(-c3ccccc3)oc2c1)Nc1ccccc1C(F)(F)F`, the growth was 67.6%.
Regarding `Nc1c(C(=O)Nc2c(Cl)cccc2Cl)sc2nc3c(cc12)CCCCC3`, the growth was 32.1%.
For `O=C1/C(=C2\SC(=S)N(C3CC3)C2=O)SC(=S)N1C1CC1`, the growth was 88.7%.
On to `Clc1ccccc1[C@@H]1C[C@@H]2Cc3cc(Br)c4ccccc4c3N1O2`, for which the growth is 4.19% (active).
Next, `CC(=O)Nc1cccc(Nc2nc(N[C@@H](C)c3ccccc3)c3ccccc3n2)c1`: -39.8% (active).
In the case of `O=C(O)c1ccccc1Oc1cc(-c2ccco2)nc(OCCBr)n1`, the growth was 119%.
On to `CC(=O)Nc1cccc2cc(O)ccc12`, for which the growth was 112% and 101% and 110%.
Next, `O=C1Nc2ccc(Br)cc2C12Oc1ccccc1C1CC(c3ccc(F)cc3)=NN12` (centres undefined): 82.1%.
